Structures are written as SMILES. Hit rate of the full screen: of about 320,000 compounds, about 1,300 (0.41%) were called active. Not shown: some 3% with an inconclusive outcome. No rule for the calls is given here. Not all results are given here. Potency and affinity values are given separately.

Our source for the inhibition values is PubChem BioAssay AID488890 (Southern Research Specialized Biocontainment Screening …, 2010).

The assay in a line: growth inhibition of non-replicating M. tuberculosis (AID 488890).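 Also: plate controls were DMSO cells for no effect and high antibiotic wells for full effect.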 The note with it: Mycobacterium tuberculosis non-replicating, at 25 µM, stronger effect = higher value.
On to `COc1ccc(CCNC(=O)C2CCCN(S(=O)(=O)N3CCCCCC3)C2)cc1OC` (stereo unspecified), for which the inhibition amounted to 14.5%.
To `CCOc1ccc(/C=C/C(=O)N(CC)CC(=O)Nc2ccc3c(c2)OCCO3)cc1OC` belongs 13.6%.
For `COc1ccc(N2CCN(Cc3nc4cc(Cl)ccc4c(=O)[nH]3)CC2)cc1` the value was 0.72%.
To `CCCn1nnnc1NCc1ccc(OC)cc1` belongs 37%.
With `CCCn1nnnc1NCc1ccc(N(C)C)cc1`, the inhibition turned out to be 2.84%.
For `CC(C)c1ccc(CNc2nnnn2C)cc1` the value was 44.6%.
To `CCCn1nnnc1NCc1ccc(F)cc1` belongs 24.5%; to `CN(Cc1ccccc1)C(=O)COC(=O)C1CCN(S(=O)(=O)c2ccc(Cl)c(C(F)(F)F)c2)CC1`, -14.1%.
Turning to `CC1CCN(C(=O)C2CCC(CNc3c(N4CCCCC4)c(=O)c3=O)CC2)CC1` (stereo unspecified), the inhibition amounted to 15.8%.
On to `O=Cc1cn(-c2ccccc2)nc1-c1ccc(F)cc1`, for which the inhibition was determined as 1.85%.
For `COc1ccc(-c2nn(-c3ccccc3F)cc2CNCCn2nc(C)cc2C)cc1` the value was 52.6%.
Turning to `OCc1cn(-c2ccccc2)nc1-c1ccc(-c2nn(-c3ccccc3)cc2CO)cc1`, the inhibition is -3.64%.
For `Cc1ccc(-n2cc(CNCCN3CCOC3=O)c(-c3ccc(F)cc3)n2)cc1` the value was 26.6%; for `O=C(c1ccc2oc(Cc3ccc(Cl)cc3)nc2c1)N1CC[C@H](O)C1`, -2.21%; for `CC#CCN(Cc1ccco1)C(=O)c1ccc(OC2CCN(Cc3ccccn3)CC2)cc1`, 10.1%.
Turning to `COc1ccc(/C=C(/C#N)C(=O)Nc2cccnc2)cc1OC`, the inhibition was -2.65%.
To `C#CCOCCOCCOCCNc1nc(N2CCN(C(=O)C([C@@H](C)CC)n3cc(C(N)CC(C)C)nn3)CC2)nc(N2CCN(C(=O)[C@H](CCC(=O)O)n3cc(C(N)CC(C)C)nn3)CC2)n1` (stereo partly specified) belongs -10.1%; to `Cc1ccccc1N=C(NO)c1nonc1N`, -6.6%.
For `O=C(O)c1ccc(Cl)c(S(=O)(=O)Nc2cccc(C(=O)Nc3cccc(C(F)(F)F)c3)c2)c1`, the inhibition is 26.6%.
To `COc1cc(C=Nc2c(C)cc(C)cc2C)ccc1OC(C)=O` belongs -9.04%; to `COc1cc(SC)ccc1C(=O)Nc1cccc(S(=O)(=O)NC2=NCCC2)c1`, 24.7%; to `O=c1c2cc(F)ccc2sn1-c1ccccc1`, 20.9%.
Regarding `Cc1ccc(C)c(-n2sc3ccc(F)cc3c2=O)c1`, the inhibition is -21.9%.
Consider `Cc1ccc(S(=O)(=O)N2CCC(=O)N(C(CO)C(C)C)CC2)cc1` (stereo unspecified), for which the inhibition was -0.84%.
To `Cc1ccc(C(=O)c2ccc(C(F)(F)F)cc2)cc1` belongs 23.7%; to `CC(O)C(=O)N/N=C/c1ccccc1C(=O)O` (stereo unspecified), -1.19%; to `COc1ccc2c(c1)[nH]c1c(C)nccc12`, 0.33%.
To `COc1ccc2[nH]c3c(Cl)ncnc3c2c1` belongs 66.1%; to `COc1ccc(NC(=O)C2CCCN(C(=O)c3ccc(Cl)cc3)C2)cc1Cl` (stereo unspecified), 5.35%.
As for `CCOc1ccc(CNC(=O)Cn2ccc3cc(S(=O)(=O)N4CCCC4)ccc32)cc1`, the inhibition is 9.09%.
To `CC(NC(=O)Cc1ccsc1)c1ccc(F)cc1` (stereo unspecified) belongs 3.93%; to `COc1ccc(Br)c(C(=O)N2CCN(S(=O)(=O)/C=C/c3ccccc3)CC2)c1`, 17.6%; to `CCc1ccc(N2CC(C(=O)Nc3ccc(S(=O)(=O)NCC4CCCO4)cc3)CC2=O)cc1` (stereo unspecified), -5.44%.
As to `S=c1[nH]nc(-c2cccs2)n1/N=C/c1cn(-c2ccccc2)nc1-c1cccs1`, the inhibition was -1.62%.
For `Cc1nc2ccccc2c(=O)n1/N=C/c1cn(-c2ccccc2)nc1-c1cccs1` the value was 3.43%; for `CC1(C)CC(=O)C(=Cc2cn(-c3ccccc3)nc2-c2ccccc2)C(=O)C1`, 44.3%.
For `O=Cc1cn(-c2ccccc2)nc1-c1ccccc1`, the inhibition was -1.35%.
To `O=C(N/N=C/c1cn(-c2ccccc2)nc1-c1cccs1)c1ccccc1F` belongs 3.19%.
To `NC(=O)N/N=C/c1cn(-c2ccccc2)nc1-c1cccs1` belongs 8.14%.
On to `Cc1ccc(/C=C2\SC(=S)N(CCC(=O)Nc3cccnc3)C2=O)cc1`, for which the inhibition amounted to 2.99%.
For `Cc1ccc(CN2CC(C(=O)N3CCN(c4ccccc4O)CC3)CC2=O)cc1` (stereo unspecified) the value was 5.09%; for `COc1ccc2cc3cc(C(=O)N4CCN(c5ccccn5)CC4)oc3nc2c1`, 15.3%; for `CCOc1cc(/C=C/C(=O)N(CC)CC(=O)NCc2cccs2)cc(Cl)c1OC`, 11.9%.
Regarding `COc1ccccc1Cn1nnc2c(=O)[nH]c(C3CCN(C(=O)c4ccccc4Cl)CC3)nc21`, the inhibition came to 33.2%.
For `CC(=O)Nc1ccc(-c2csc(NC(=O)CCNC(=O)c3ccco3)n2)cc1` the value was 1.09%; for `O=C(COC(=O)CCS(=O)(=O)c1ccc(Cl)cc1)NCCc1ccc(Cl)cc1Cl`, 21.4%; for `COC(=O)c1cc(Br)c(=O)n(Cc2ccc(C(=O)O)cc2)c1`, -0.84%.
For `COC(=O)c1ccc(Cn2cc(C(F)(F)F)ccc2=O)cc1` the value was 69.9%; for `C[C@H](CO)N1C[C@H](C)[C@@H](CN(C)C(=O)NC2CCCCC2)Oc2c(NC(=O)Cc3ccccc3)cccc2C1=O`, 17.9%; for `CN(CC(=O)Nc1ccc(F)c(F)c1)S(=O)(=O)c1cccs1`, 2.99%.
With `CCN(C[C@H]1N[C@@](C)(C(=O)OC)[C@H]2C(=O)N(C)C(=O)[C@@H]12)S(=O)(=O)c1ccc(OC)cc1`, the inhibition was 9.25%.
In the case of `COC(=O)COc1ccccc1C(N)=O`, the inhibition came out at 2.19%.
For `COC(=O)COc1cc(Cl)c(C=O)cc1OC` the value was 65.7%.
To `CCC(CC)NC(=O)COc1ccc(OC)cc1C=O` belongs -3.52%; to `COC(=O)COc1ccccc1/C=C1/NC(=O)NC1=O`, 5%.
For `COc1cccc(OC)c1C(=O)Nc1ccccc1C(=O)N1CCCCCC1`, the inhibition came out at 1.4%.
As to `NC(=O)CCN(C(=O)c1cccc(S(=O)(=O)N2CCc3ccccc32)c1)c1ccccc1`, the inhibition is 24.7%.
For `CCOc1ccc(CC(=O)Nc2nccs2)cc1` the value was 3.37%; for `O=C(COc1ccc2ccc(=O)oc2c1)Nc1nccs1`, 9.82%.
On to `O=C(COc1ccccc1)Nc1nccs1`, for which the inhibition is 50.5%.
Take `COc1cccc(OCC(=O)NNC(=O)c2cccs2)c1`: the inhibition came out at 88.2%.
To `COc1ccc(OCC(=O)Nc2ccncc2)cc1` belongs 67%; to `CCOc1ccc(S(=O)(=O)N(C)c2ccc(OCC(=O)Nc3nccs3)cc2)cc1`, 20.7%; to `O=C(COc1ccccc1)Nc1ccncc1`, 49.4%.
For `C/C(=N\NC(=O)COc1ccc2ccccc2c1)c1cccs1` the value was 1.6%; for `CCc1cccc(OCC(=O)Nc2c[nH]c(=O)[nH]c2=O)c1`, -17.2%.
To `COc1ccc(N2CC(NS(=O)(=O)c3cccs3)CC2=O)cc1` (stereo unspecified) belongs -13.6%; to `CCOc1ccc(NC(=O)CSc2nnc(C(C)C)n2CC)cc1`, 11.7%.
Regarding `CCn1cc(/C=C(\NC(=O)c2ccccc2F)C(=O)NCCCn2ccnc2)c2ccccc21`, the inhibition amounted to 14.8%.
For the molecule `COc1ccc(NC(=O)CSc2nc(-c3ccco3)nc3cc(=O)[nH]n23)cc1Cl`, the inhibition was 14.5%.
To `CCCN(Cc1nnc(-c2ccccc2Cl)o1)C(=O)c1ccc(C)c(S(=O)(=O)N2CCOCC2)c1` belongs -1.62%.
For `CC(=O)C[C@@H](O)CC(=O)[C@@H]1OC(=O)CCCCCCCc2ccccc21` the value was 4.28%; for `Cc1ccc(C(=O)Nc2scc(-c3ccccc3)c2C(=O)O)cc1`, 67.7%.
For `CCOC(=O)c1c(C)[nH]c(C=O)c1Cc1cccc(Cl)c1` the value was 22.5%; for `NC(=O)c1ccccc1NC(=S)NC(=O)c1ccc(Br)o1`, 13.4%.
Regarding `Cc1cc(OCC(=O)Nc2ccncc2)cc(C)c1Br`, the inhibition came to 62.5%.
For `Cc1cc(OCC(=O)Nc2ccncc2)c(C)cc1Br` the value was 68%; for `O=C(COc1ccc([N+](=O)[O-])cc1)N/N=C/c1ccccn1`, 64.7%; for `Cc1ccc(OCC(=O)Nc2ccncc2)cc1`, 76.7%.
As to `Cc1cc(C)cc(OCC(=O)Nc2ccncc2)c1`, the inhibition was 2.54%.
To `O=C(CNc1ccc2ccccc2c1)N/N=C/c1ccccn1` belongs 56.7%.
For `COC(=O)COc1ccc(/C=N/NC(=O)c2ccc(N(Cc3ccccc3)S(C)(=O)=O)cc2)cc1` the value was 64.2%.
For `CCn1c(SCc2cccnc2)nnc1-c1c[nH]c2ccccc12` the value was -5.65%; for `CC(=O)N1CCCc2cc(S(=O)(=O)NCCC3=CCCCC3)ccc21`, 17.1%; for `CCOC(=O)c1ccc(CNCc2ccc(Br)cc2)cc1`, 43.5%.
In the case of `CC(=O)NCC(=O)OCC(=O)c1ccc(Br)cc1`, the inhibition is 27.9%.
For `O=C(CN1CCCCC1)c1ccc(OC(F)F)cc1` the value was -4.47%; for `O=C(CCCCN1CCCCC1)c1ccccc1`, -7.7%; for `CC(C)COc1ccc(C(=O)OCCN2CCCCC2)cc1`, 13.8%.
To `CC(C)Oc1ccc(OCCCN2CCCCCC2)cc1` belongs 35.7%; to `O=C(CCN1CCCCC1)Nc1ccccc1`, -3.98%.
To `COc1ccc(C(=O)OCCN2CCCCC2)cc1` belongs 4.85%; to `CCC(=O)c1ccc(OCC(O)CN2CCCCC2)cc1` (stereo unspecified), 9.06%; to `COc1ccc(C(=O)CN2CCCCC2)cc1`, -2.71%.
Consider `COCCC1CCCCN1C(=O)c1cc(COc2ccc(C)nc2)on1` (stereo unspecified), for which the inhibition was -7.63%.
For `Cc1csc(=Nc2c(C)n(C)n(-c3ccccc3)c2=O)n1Cc1ccccc1` the value was -1.63%; for `NC(=O)c1ccsc1NC(=O)COC(=O)c1ccc(Cl)c(N)c1`, -0.17%; for `COc1ccc(C)cc1NC(=O)CCC(=O)Nc1nnc(C2CCCCC2)s1`, 0.87%.
To `CCN(CC1CCCN(CCc2cccc(OC)c2)C1)C(=O)c1ccoc1C` (stereo unspecified) belongs -3.45%; to `Cc1cc(NC(=O)CSc2nnc(-c3ccc(S(=O)(=O)N4CCCC4)cc3)n2C)no1`, -6.04%; to `O=C(Nc1cc(S(=O)(=O)N2CCCCCC2)ccc1OCC(F)(F)F)c1cnccn1`, 9.9%.
To `Cn1c(=O)[nH]c2nncnc2c1=O` belongs 12.4%; to `CCCCn1c(N)c(N(CCC(C)C)C(=O)COC(=O)c2cccnc2Cl)c(=O)[nH]c1=O`, 17.4%.
Regarding `CC(=O)Nc1ccc(S(=O)(=O)NCC(=O)NCCc2ccc(S(N)(=O)=O)cc2)cc1`, the inhibition was -0.25%.
For `O=C(N=C1N=C2C=CC(Br)=CN2Cc2ccccc21)c1ccc([N+](=O)[O-])cc1[N+](=O)[O-]` the value was 61.8%.
For `CCOc1ccc(NC(=O)CCN2CCCCC2)cc1` the value was -37.2%; for `CCOc1ccc(OCCN2CCCCC2)cc1`, 8.17%.
For `O=C(CSc1nnc(Cn2nnc3ccccc32)o1)Nc1cccc(Cl)c1` the value was 3.51%; for `N#CCO/N=C(\c1ccccc1)c1ccncc1`, 0.55%; for `O=c1oc2ccccc2c(Nc2ccc(O)cc2)c1[N+](=O)[O-]`, 35.3%.
Turning to `O=c1oc2ccccc2c(Nc2cccc3ccccc23)c1[N+](=O)[O-]`, the inhibition amounted to 21.2%.
